Laboratory results from PubChem BioAssay AID651812 (National Center for Advancing Translational Sciences (NCATS), 2012).
Values joined by “and” are separate entries in the source; they are usually repeats but may differ in a detail not shown here. Equal values may be shown once. In all, about 2,100 compounds went through this assay and about 650 (31%) were called active. Inconclusive results (about 16%) are left out. The call rests on the fitted dose curve; in most records, active means well fitted inhibition curve with a large enough effect; inconclusive means small, poorly fitted or top-dose-only effect; inactive means flat fitted curve, though single readings scatter. This is one part of the list. Where a call stands in place of a potency, no number is given.

Assay: qHTS for inhibitors of Vif-A3G interactions: Cherry picks; further: nearly all actives have a fitted effect of over 80% in size
Conditions: HeLa A3G-eYFP + Vif (tagged APOBEC3G with the HIV-1 protein that degrades it), 24 h; Potency: eYFP fluorescence increase; series mostly up to 36.9 µM
Summary of the method: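 Cherry-picked compounds tested at several concentrations on A3G-eYFP/Vif HeLa cells for 24 hours; loss of Vif-driven degradation read as eYFP fluorescence by cytometric plate imaging, 488 nm excitation, 500-530 nm emission.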
Potency means the concentration at half of the fitted maximal effect.

Row | Structure (SMILES) | Potency
1 | N#Cc1sc2nc(-c3cccs3)cc(-c3ccc(Cl)cc3)c2c1N | 15.8 µM (active)
2 | O=C(Nc1nc2c(F)cccc2s1)c1ccc([N+](=O)[O-])o1 | inactive
3 | CC(=O)Nc1ccc(S(=O)(=O)N2CCSc3ccccc32)cc1 | inactive
4 | CC(=O)Nc1ccc2c(c1)Cc1ccc(Cl)cc1-2 | inactive
5 | COc1cc(N(C)C)c(OC)cc1/C=C/c1ccnc2ccccc12 | 20.6 µM (active)
6 | O=C1C(=Cc2ccccc2[N+](=O)[O-])Cc2ccccc21 | inactive
7 | COc1ccc(NC(=O)c2sc3nc(C(F)(F)F)cc(C)c3c2N)cc1OC | 23.1 µM (active)
8 | CCCCn1c(N)c(N(CCC(C)C)C(=O)c2ccc([N+](=O)[O-])o2)c(=O)[nH]c1=O | inactive
9 | Cc1cc(C)n(-c2nc3c(c(=O)[nH]c(=O)n3C)n2CC(O)COc2ccc(Cl)cc2Cl)n1 (stereo not given) | inactive
10 | CC(=O)Nc1cccc(-c2ccnc3c2CC(C)(C(=O)NCc2cccs2)O3)c1 (stereo not given) | inactive
11 | CCOC(=O)c1c(CC(C)C)csc1/N=C/C1C(=O)CCCC1=O | inactive
12 | COc1ccccc1OCC(=O)NNC(=O)Nc1ccc(Cl)cc1 | inactive
13 | CCOc1ccc(CN2C(=O)c3ccccc3Sc3ccc(C(=O)O)cc32)cc1 | inactive
14 | C=CCOc1c(Cl)cc(C(=S)N2CCCC2)cc1OCC | inactive
15 | Cc1c(-c2nnc(SCC(=O)Nc3ccccc3F)o2)nnn1-c1ccc(F)cc1 | 23.1 µM (active)
16 | O=c1cc(-c2ccccc2)[nH]c2ccccc12 | inactive
17 | CCN(CC)c1ccc(/C=C/c2ccccn2)cc1 | 14.6 µM (active)
18 | COc1ccc(-c2[nH]ncc2N=Nc2ccccc2)cc1 | inactive
19 | CC(=O)n1cc(/C=N/NC(=O)c2sc(C)nc2C)c2ccccc21 | inactive
20 | C/C(=N\Nc1nccnc1Cl)c1ccc(Cl)c(Cl)c1 | inactive
21 | C/C(CCC(C)C)=N\NC(=S)NCc1ccccc1 | inactive
22 | Cc1cc(/C=C/c2ccnc3ccccc23)ccc1N(C)C | 20.6 µM (active)
23 | C=CCn1cc(/C=C/c2cc[n+](C)cc2)c2ccccc21 | 7.04 µM (active)
24 | Cn1cc(C2=C(c3ccc(Cl)cc3Cl)C(=O)NC2=O)c2ccccc21 | 13 µM (active) and 18.4 µM (active)
25 | Cc1ccc(NC(=O)c2ccc([N+](=O)[O-])s2)cc1S(=O)(=O)N1CCOCC1 | inactive
